Among all 48,000 compounds or so, about 13,000 (27%) showed an effect of 50% or more. Some of the results follow.
test system: Wolbachia pipientis; test: Anti-Wolbachia Cell-Based Screen; format: functional; design: scale not given: in the data most compounds retested in dose-response had high values; conditions: 5 µM

Row | Structure (SMILES) | Percent Effect
1 | COCC(=O)N1CCN2C(=O)OC[C@H]2C1 | -11.81%
2 | CN(C)CCN1CCC(NC2CSCCc3ccccc32)CC1 (configuration not stated) | -11.44%
3 | CCN(CC)C(=O)N1CCN(C(=O)C2CCCc3[nH]ncc32)CC1 (configuration not stated) | -7.717%
4 | Cc1ccc(C(C(=O)O)N2CCCN(Cc3ccccn3)CC2)c(F)c1 (configuration not stated) | -1.838%
5 | Cc1nc(N(C)C/C=C/c2ccccc2)c2cnn(C)c2n1 | 1.614%
6 | NS(=O)(=O)c1cc(C(=O)N2CCCCC2)cs1 | 6.219%
7 | CC(C)c1nc2c(n1C)CCN(CC(=O)Nc1cccnc1)C2 | 119.2%
8 | CC(C)N(Cc1ccc(C(=O)O)o1)C(C)C.Cl | -3.405%
9 | CCCc1noc(CCC(=O)N2CCCC2c2noc(C3CC3)n2)n1 (configuration not stated) | -5.991%
10 | COc1ccc2c(c1)C(C(=O)N(C)CCCc1nccn1C)CC(=O)N2 (configuration not stated) | 9.372%
11 | CS(=O)(=O)CCCC(=O)N1CCN(CC2CC2)c2ccccc21 | -17.42%
12 | Cc1cc(C)n(CC2CN(CC(=O)Nc3ccncc3)CCO2)n1 (configuration not stated) | 89.28%
13 | COCCN(CCC#N)S(=O)(=O)c1cc(F)ccc1F | 6.072%
14 | Cc1nn(C)c2nc(O)cc(C(F)(F)C(F)(F)F)c12 | 1.264%
15 | CC(=O)N1CCO[C@@H]2CN(Cc3ccccc3Cl)C[C@@H]2C1.O=C(O)C(F)(F)F | 111.8%
16 | COc1ccc(CNC(=O)NC(C)Cn2cccn2)cc1O (configuration not stated) | 8.397%
17 | Cc1nc(Nc2ccc(Cl)cn2)sc1C(=O)NCCCN1CCCCC1 | -4.658%
18 | CC1(C)CNC(=O)c2nc(CCCN3CCCC3)[nH]c2C1 | -5.112%
19 | Cc1n[nH]c(C)c1C1CCCN1C(=O)c1coc(Br)c1 (configuration not stated) | 4.835%
20 | O=C(C[S+]([O-])Cc1cccc(C(F)(F)F)c1)NC1CCCC1 (configuration not stated) | -0.5467%
21 | CC1CN=C(N2CCN(C(=O)Nc3nc(-c4ccccc4)ns3)CC2)S1 (configuration not stated) | -2.569%
22 | CN1CCCC(c2nc3c([nH]2)CC(C)(C)CNC3=O)C1 (configuration not stated) | -16.77%
23 | CN(C)Cc1nnc2n1CCN(Cc1cccnc1)C2 | -0.7549%
24 | CN(CCO)Cc1nnc(C2CCN(C(=O)c3ccccn3)CC2)n1C | -1.336%
25 | CC(NCCCC#N)c1ccc(-c2cccnc2)cc1 (configuration not stated) | -3.574%
26 | Cc1ncsc1CNC(=O)CCN1CCN(c2ccccn2)CC1 | -8.127%

Row | Structure (SMILES) | Percent Effect
27 | Cc1noc(C2CCN(C(=O)CCNc3ncccn3)CC2)n1 | 14.51%
28 | CC(O)CN1CCC(CNCCOCC(F)(F)F)CC1 (configuration not stated) | 8.822%
29 | Cc1ccc(N2CC[C@H]3OCC[C@@]3(C(=O)NC(C)C)C2)nn1.O=C(O)C(F)(F)F | -2.332%
30 | O=C(NCC1CC[C@@]2(CNCCOC2)O1)c1cnccn1 (some centres not stated) | -4.727%
31 | CN(C)C[C@@H]1CN(C(=O)Cc2ccccc2)C[C@@H]1CO | -32.78%
32 | CC1CCN(S(=O)(=O)N2CCc3c(c(C(=O)O)nn3CC3CC3)C2)CC1 | -12.69%
33 | CCCc1nn(Cc2ccc(Br)s2)c(=O)o1 | 114.1%
34 | O=C(NCc1nc(NC2CCCC2)c2cc(Cl)ccc2n1)c1cncs1 | -2.993%
35 | COCC(=O)N1CCN(C(=O)C2CCCCC2)[C@@H](C(=O)OC)C1 | -2.41%
36 | CCCC(=O)NCC(=O)Nc1cc(F)ccc1SCC(F)F | 9.844%
37 | O=C(C1CC(=O)N(c2n[nH]c3cc(Br)ccc23)C1)N1CCSCC1 (configuration not stated) | 118.9%
38 | CS(=O)(=O)c1ccc(CNC(=O)NCc2cc[nH]n2)cc1 | 1.077%
39 | Cc1nc(CN(C)S(=O)(=O)c2ccccc2Br)no1 | 4.725%
40 | COc1cc(N2CCC3(CC2)CCN(c2cccnc2)C3=O)ncn1.O=C(O)C(F)(F)F | -8.044%
41 | CCOC(=O)CC(C)NC(=O)c1cn(Cc2ccccc2F)nn1 (configuration not stated) | -6.246%
42 | CCn1ccc(NC(=O)c2cc(C)on2)n1 | 120%
43 | O=C1N(CC2CC2)CCCC1(O)CN1CCc2[nH]ncc2C1 (configuration not stated) | -6.967%
44 | Cc1ccc(CCN2CCC(N(C)Cc3noc(C4CC4)n3)C2)cc1 (configuration not stated) | 33.43%
45 | CS(=O)(=O)NC[C@]12COC[C@H]1CN(C(=O)C1CC(F)(F)C1)C2 | 112.2%
46 | O=C(CN1CCOC(Cn2cccn2)C1)NC(C1CC1)C1CC1 (configuration not stated) | -1.772%
47 | NC(=O)NC(=O)CCSCc1coc(-c2ccc(F)cc2)n1 | 75.11%
48 | O=C(c1cn(CC(=O)N2CCCC2)c2ccccc12)C1CC1 | -23.59%
49 | Cl.NC(=O)c1ccc(CNC2CC2)cc1 | 11.53%
50 | CCc1[nH]c2c(CNC(=O)C3CCCN(C)C3)cc(C)cc2c1C (configuration not stated) | -27.93%
51 | Cc1ccc(F)c(S(=O)(=O)NCc2[nH]ncc2Br)c1 | -8.756%
52 | CCN1CCN(Cc2c(-c3ccco3)[nH]c3ncccc23)CC1 | 126%

Row | Structure (SMILES) | Percent Effect
53 | Cc1n[nH]c(C)c1Sc1ccccc1NC(=O)N1CCN(C)CC1 | 1.27%
54 | CCN1CCCC(C)(C(=O)NCc2nncn2CCc2ccccc2)C1 (configuration not stated) | 118.3%
55 | CN(C)CCNC(=O)c1cc(-c2cnc(N(C)C)nc2)cn1CC1CC1 | 102.4%
56 | Cc1c(Cl)cccc1S(=O)(=O)NCC(O)c1cccn1C (configuration not stated) | 9.208%
57 | O=C(C1CCS(=O)(=O)CC1)N1CCC(Cc2ccc(F)cc2)CC1 | -5.215%
58 | COc1ccc(Cl)cc1CS(=O)(=O)Cc1noc(C)n1 | 18.18%
59 | Cc1nc(C(C)(C)C)sc1C(=O)NCCn1ccnc1 | 6.238%
60 | CCOCC(=O)N1C[C@@H](O)[C@H](N2CCN(c3ccccc3)CC2)C1 | 110.9%
61 | Cc1n[nH]c(-c2ccc(NC(=O)C(C)N3CCN(C)CC3)cc2)n1 (configuration not stated) | 0.753%
62 | Cc1cc(=O)c2ccccc2n1CC1CCNC1 (configuration not stated) | 4.531%
63 | Cc1sc2c(C3CCNCC3)nc(Nc3cccc(F)c3)n2c1C.Cl | 83.53%
64 | CCS(=O)(=O)N1CC[C@H]2[C@H]1CC(=O)N2Cc1csc(C)n1 | 96.63%
65 | CC(C)NCc1cccnc1N1CCN(c2ccccn2)CC1 | -3.713%
66 | Cc1ccc(C(=O)N2CCC(C(F)(F)F)CC2)cc1N1CCNC1=O | 18.95%
67 | CCC(O)CN1CCN(C(=O)c2csc(COC)n2)CC1 (configuration not stated) | -26.29%
68 | Cc1noc(C)c1CN(C)C(=O)C1CCCCN1CC(C)C (configuration not stated) | 0.6295%
69 | COc1c(C2CCCN2C(=O)c2ccc(N(C)C)nn2)c(C)nn1C (configuration not stated) | 97.2%
70 | CN1CCN(C[C@H]2OC[C@@H]3CCN(C(=O)c4cnccn4)C[C@@H]32)CC1.O=C(O)C(F)(F)F.O=C(O)C(F)(F)F | -7.535%
71 | CC(C)N1CCC(N2CCCC(C(=O)NCC3(O)CCCCC3)C2)CC1 (configuration not stated) | 0.6612%
72 | COC(=O)Cn1nc(-c2ccccc2F)ccc1=O | 121.8%
73 | O=C(COC[C@@]12CCC[C@@H]1CN(C1CCC1)C2)N1CCCC1.O=C(O)C(F)(F)F | 106.1%
74 | O=C(c1ccc(C(F)(F)F)nc1)N1CCCC(n2cncn2)C1 (configuration not stated) | -5.926%
75 | CC(NCCCc1cnn(C)c1)c1ccc(Cl)s1 (configuration not stated) | 3.726%
76 | COc1ccc(C(=O)NC[C@H]2COCc3nc4cc(C)ccc4n32)cc1 | -9.863%
77 | Cc1ccc(C(C(=O)N2CC(c3ccccn3)C2)N(C)C)cc1 (configuration not stated) | 13.16%
78 | Cc1ccc(N2CCC3(CC2)CNC(=O)CO3)nn1.O=C(O)C(F)(F)F | 10.91%

Row | Structure (SMILES) | Percent Effect
79 | CN(C)c1ccnc(-c2ccnc3c2ccn3C)n1 | -3.285%
80 | CCC(=O)N1CCC2(CC1)c1nc[nH]c1CCN2S(C)(=O)=O | -5.847%
81 | CCCn1cnnc1CNC(=O)CC1C(=O)NCCN1CC=C(C)C (configuration not stated) | 0.5151%
82 | Cc1cc(C)n(CC2CCCN2C(=O)c2c[nH]c3ncccc23)n1 (configuration not stated) | -7.335%
83 | Cc1nnc2n1CCN(C(=O)CN(C)Cc1ccccc1)C2 | 125%
84 | c1ccc(CN2CCC(NCCc3ccc4c(c3)CCO4)CC2)nc1 | 2.392%
85 | COCCN1CCC2(CC1)CC(N1CCOCC1)c1ccc(C)cc12.O=C(O)C(F)(F)F.O=C(O)C(F)(F)F (configuration not stated) | -12.46%
86 | COc1ccc(-c2ccncc2)cc1CNC1CCCC1 | -7.134%
87 | Cc1ncsc1CCC(=O)NCc1cc2n(n1)CCNC2 | -3.955%
88 | O=C(NCc1cccnc1)N1CCc2ncnc(NC3CC3)c2CC1.O=C(O)C(F)(F)F | 96.91%
89 | CN(C)S(=O)(=O)c1ccc(OCCNCCn2cccn2)cc1 | 11.92%
90 | CCc1cnc(N)nc1NCCCN1CCCCC1CO (configuration not stated) | 90.38%
91 | CC(C)(CNC(=O)OC(C)(C)C)NC(=O)C1CC(=O)N(C2CC2)C1 (configuration not stated) | 10.96%
92 | FC(F)(F)CCN(Cc1ccon1)C1CCC1 | 0.2197%
93 | CCO[C@@H]1CCN(C(=O)c2ccc[nH]2)[C@@H]1Cc1cccnc1.O=C(O)C(F)(F)F | 0.6367%
94 | O=C(CCn1cccc1)N1CCc2[nH]nc(COc3ccccc3)c2C1 | 87.66%
95 | O=C(NCC(=O)N1CC2(CCCC2)c2c(F)cccc21)C1CC1 | -3.819%
96 | CC(C)CN(CC(O)c1ccccc1)C(=O)NC(C)C (configuration not stated) | 126.3%
97 | Cc1cc(N2CCC(C(=O)N(C)C)CC2)nc(-c2ccncc2)n1 | 121.6%
98 | COCCC(=O)N1CCC(NC(=O)c2cscc2C)CC1 | 4.5%
99 | Cc1cn(Cc2nc(CC(C)C)nn2-c2ccccn2)c(=O)[nH]c1=O | 5.875%
100 | CN(C)Cc1cc(=O)n2c(n1)CN(C(=O)c1ccc[nH]1)CCC2.O=C(O)C(F)(F)F | 95.26%
101 | CCc1nc(N)sc1C(=O)N1CCCC(CCc2ccccc2C)C1 (configuration not stated) | 1.755%
102 | CN1CCOCC12CCN(C(=O)C1CCC1)CC2.O=C(O)C(F)(F)F | 137.1%
